Measured values published in paper PMC11062922 (Nature Chemical Biology, 2023).
Like-named read-outs stand apart in the source and are kept apart here.

Experiments:
Parameters in all cases: species or system human, MV4-11 + K-562 + COLO205 + SK-N-BE2 + OVCAR-8
[1] = system: CDC42BPA; details: read-out: apparent Kd, n = 1
[2] = system: PRKG1; details: read-out: apparent Kd, n = 1
[3] = system: ROCK1; details: read-out: apparent Kd, n = 1
[4] = system: EPHA1; details: read-out: apparent Kd; compound concentrations: 100 nM and 1000 nM (sheet 'Samples'), CATDS: 3.2414414086750797E-2; n = 1
[5] = system: MTOR; details: read-out: apparent Kd, compound concentrations: 100 nM and 1000 nM (sheet 'Samples'), n = 1
[6] = system: PIK3CG; details: read-out: apparent Kd, compound concentrations: 100 nM and 1000 nM (sheet 'Samples'), n = 1
[7] = system: ICK; details: read-out: apparent Kd, n = 1
[8] = system: CDC42BPG; details: read-out: apparent Kd, n = 1
[9] = system: CDK9; details: read-out: apparent Kd, n = 1
[10] = system: CDK2; details: read-out: apparent Kd, n = 1
[11] = system: TGFBR2; details: read-out: apparent Kd, n = 1
[12] = system: TTK; details: read-out: apparent Kd, n = 1
[13] = system: CDK5; details: read-out: apparent Kd, n = 1
[14] = system: AXL; details: read-out: apparent Kd; compound concentrations: 100 nM and 1000 nM (sheet 'Samples'), CATDS: 9.0934128648907098E-2; n = 1
[15] = system: PDGFRB; details: read-out: apparent Kd, compound concentrations: 100 nM and 1000 nM (sheet 'Samples'), n = 1
[16] = compound concentrations:100 nM and 1000 nM (sheet 'Samples')

Cl.Cl.NC[C@H](CC1CCCCC1)NC(=O)c1ccc(-c2ccnc3[nH]ccc23)s1.NC[C@H](CC1CCCCC1)NC(=O)c1ccc(-c2ccnc3[nH]ccc23)s1 [GSK1581428A]
potency estimated from few doses [1, 16]: 0.0289 µM | potency estimated from few doses [2, 16]: 0.0414 µM | potency estimated from few doses [3, 16]: 0.0292 µM

CCC(CC)(CC)n1cnc2c(N)ncnc21 [SKF-97620]
potency estimated from few doses [4]: 0.828 µM | potency estimated from few doses ([5]; CATDS: 6.0851943016667201E-2): 0.22 µM | potency estimated from few doses ([6]; CATDS: 3.56480592193908E-2): 0.658 µM | potency estimated from few doses ([3]; compound concentrations: 100 nM and 1000 nM (sheet 'Samples'), CATDS: 2.49048423205754E-2): 1.78 µM

NS(=O)(=O)c1cccc(-c2ccc3c(NC(=O)C4CC4)n[nH]c3c2)c1 [SB-741905]
potency estimated from few doses ([5]; CATDS: 0.166958544620607): 0.626 µM

Cn1cc(C2=C(c3ccc(OC[C@@H](O)CO)cc3)C(=O)NC2=O)c2ccccc21 [RO3208546-000]
potency estimated from few doses ([5]; CATDS: 4.7243035246753197E-2): 0.73 µM

O=C1N=C(N[C@H](CO)c2ccccc2)S/C1=C\c1ccc2ncccc2c1 [RO4554339-000]
potency estimated from few doses ([1]; compound concentrations: 100 nM and 1000 nM (sheet 'Samples'), CATDS: 8.0851127030257999E-2): 2.18 µM

Cc1cc(NC(=O)c2cccc(NC(=O)/C=C/CN(C)C)c2)ccc1Nc1nccc(-c2cccnc2)n1 [JNK-IN-7]
potency estimated from few doses [7, 16]: 1.29 µM

O=C1N=C(NCc2ccccc2Br)S/C1=C\c1ccc2ncccc2c1 [RO4506918-000]
potency estimated from few doses ([8]; compound concentrations: 100 nM and 1000 nM (sheet 'Samples'), CATDS: 7.9298685313138301E-2): 1.37 µM

CCn1c(-c2nonc2N)nc2cncc(Br)c21 [SB-738004]
potency estimated from few doses [1, 16]: 2.13 µM | potency estimated from few doses [9, 16]: 1.12 µM | potency estimated from few doses [3, 16]: 0.181 µM

NS(=O)(=O)c1ccc(N/N=C2\C(=O)Nc3ccc(-c4cnco4)cc32)cc1 [GW276655_KCGS]
potency estimated from few doses [10, 16]: 0.983 µM | potency estimated from few doses [7, 16]: 1.77 µM

CC(C)(CO)CNC(=O)c1ccc2c(c1)/C(=N/Nc1ccc(S(N)(=O)=O)cc1)C(=O)N2 [GW301784X]
potency estimated from few doses [10, 16]: 0.0871 µM | potency estimated from few doses [7, 16]: 1.68 µM | potency estimated from few doses [11, 16]: 0.822 µM | potency estimated from few doses [12, 16]: 0.983 µM

Cl.Nc1nc(-c2ccc3c(c2)C(=Cc2cc(Br)c(O)c(Br)c2)C(=O)N3)cs1 [GW407323A]
potency estimated from few doses ([10]; compound concentrations: 100 nM and 1000 nM (sheet 'Samples'), CATDS: 3.5649543484101501E-2): 0.72 µM | potency estimated from few doses ([13]; compound concentrations: 100 nM and 1000 nM (sheet 'Samples'), CATDS: 3.2075067944878903E-2): 1.06 µM | potency estimated from few doses ([12]; compound concentrations: 100 nM and 1000 nM (sheet 'Samples'), CATDS: 2.7527023575449099E-2): 2.15 µM

COc1cc2ncn(-c3cc(OCc4ccccc4S(C)(=O)=O)c(C#N)s3)c2cc1OC [GSK319347A]
potency estimated from few doses [14]: 1.24 µM

Cc1occc1-c1nc(N)c(OC[C@@H](N)Cc2c[nH]c3ccccc23)cc1-c1cc2c(C)n[nH]c2cn1 [GSK1660450B]
potency estimated from few doses [1, 16]: 0.0346 µM | potency estimated from few doses [8, 16]: 0.0654 µM

NS(=O)(=O)c1ccc(NC=C2C(=O)Nc3ccc4ncsc4c32)cc1 [GW589933X]
potency estimated from few doses ([10]; compound concentrations: 100 nM and 1000 nM (sheet 'Samples'), CATDS: 6.9687110689249002E-2): 0.0658 µM | potency estimated from few doses ([13]; compound concentrations: 100 nM and 1000 nM (sheet 'Samples'), CATDS: 3.21718775388454E-2): 0.288 µM | potency estimated from few doses ([9]; compound concentrations: 100 nM and 1000 nM (sheet 'Samples'), CATDS: 2.7445436907685701E-2): 0.414 µM | potency estimated from few doses ([7]; compound concentrations: 100 nM and 1000 nM (sheet 'Samples'), CATDS: 1.95269690039667E-2): 1.05 µM | potency estimated from few doses ([15]; CATDS: 2.1122847549312301E-2): 0.826 µM | potency estimated from few doses ([12]; compound concentrations: 100 nM and 1000 nM (sheet 'Samples'), CATDS: 2.1205991954571499E-2): 0.817 µM

NS(=O)(=O)c1ccc(N/N=C2\C(=O)Nc3ccc4ncccc4c32)cc1 [GW305178X]
potency estimated from few doses ([10]; compound concentrations: 100 nM and 1000 nM (sheet 'Samples'), CATDS: 0.10178285521581799): 0.134 µM | potency estimated from few doses ([13]; compound concentrations: 100 nM and 1000 nM (sheet 'Samples'), CATDS: 5.4245718700327898E-2): 0.776 µM | potency estimated from few doses ([9]; compound concentrations: 100 nM and 1000 nM (sheet 'Samples'), CATDS: 4.6560668202509002E-2): 1.21 µM | potency estimated from few doses ([12]; compound concentrations: 100 nM and 1000 nM (sheet 'Samples'), CATDS: 4.7574405243594603E-2): 1.13 µM

NS(=O)(=O)c1ccc(N/C=C2\C(=O)Nc3ccc4ncsc4c32)cc1 [GW297361X]
potency estimated from few doses ([10]; compound concentrations: 100 nM and 1000 nM (sheet 'Samples'), CATDS: 7.9429171662671896E-2): 0.232 µM | potency estimated from few doses ([13]; compound concentrations: 100 nM and 1000 nM (sheet 'Samples'), CATDS: 4.1634678032953398E-2): 0.772 µM | potency estimated from few doses ([9]; compound concentrations: 100 nM and 1000 nM (sheet 'Samples'), CATDS: 3.67324795233104E-2): 1.04 µM | potency estimated from few doses ([12]; compound concentrations: 100 nM and 1000 nM (sheet 'Samples'), CATDS: 3.2979280004825598E-2): 1.4 µM

Cl.Cl.NCC(NCc1ccc(-c2ccnc3[nH]ccc23)s1)c1ccccc1.NCC(NCc1ccc(-c2ccnc3[nH]ccc23)s1)c1ccccc1 (stereo not drawn) [GSK1321565A]
potency estimated from few doses [2, 16]: 1.06 µM

COc1cc[nH]c1/C=C1\C(=O)Nc2ccc(F)c(C#C[C@@H](O)[C@@H](N)[C@@H](C)O)c21 [RO0283120-000]
potency estimated from few doses [13, 16]: 1.07 µM | potency estimated from few doses [9, 16]: 1.13 µM | potency estimated from few doses [11, 16]: 1.6 µM | potency estimated from few doses [12, 16]: 1.18 µM

CN[C@H](C#Cc1c(F)ccc2c1/C(=C/c1[nH]ccc1OC)C(=O)N2)CO.Cl [RO0283049-001]
potency estimated from few doses ([10]; compound concentrations: 100 nM and 1000 nM (sheet 'Samples'), CATDS: 2.1826327845386101E-2): 1.31 µM | potency estimated from few doses ([12]; compound concentrations: 100 nM and 1000 nM (sheet 'Samples'), CATDS: 1.9624563492428401E-2): 2.08 µM

CNCC1CCn2c(c(C3=C(c4cn(C)c5ccccc45)C(=O)NC3=O)c3ccccc32)C1 (stereo not drawn) [RO0318676-000]
potency estimated from few doses ([10]; compound concentrations: 100 nM and 1000 nM (sheet 'Samples'), CATDS: 2.9072745389082302E-2): 1.54 µM

CC(C)N1CC(=O)N(C)c2cnc(Nc3cccc(S(=O)(=O)CCN4CCOCC4)c3)nc21 [BI00009348]
potency estimated from few doses ([6]; CATDS: 0.22323444695651501): 0.109 µM

O=C1N=C(NCCc2ccccc2Cl)S/C1=C\c1ccc2ncccc2c1 [RO4498484-000]
potency estimated from few doses ([1]; compound concentrations: 100 nM and 1000 nM (sheet 'Samples'), CATDS: 5.5434431749678797E-2): 2.45 µM

COc1cc[nH]c1/C=C1\C(=O)Nc2ccc([N+](=O)[O-])c(N3CC[C@@H](O)C3)c21 [RO0504985-000]
potency estimated from few doses ([10]; compound concentrations: 100 nM and 1000 nM (sheet 'Samples'), CATDS: 3.3217097054667903E-2): 1.28 µM | potency estimated from few doses ([13]; compound concentrations: 100 nM and 1000 nM (sheet 'Samples'), CATDS: 3.2036617578660199E-2): 1.47 µM | potency estimated from few doses ([9]; compound concentrations: 100 nM and 1000 nM (sheet 'Samples'), CATDS: 3.1258790077652497E-2): 1.62 µM | potency estimated from few doses ([7]; compound concentrations: 100 nM and 1000 nM (sheet 'Samples'), CATDS: 0.118189348894571): 0.047 µM | potency estimated from few doses ([15]; CATDS: 3.1166812666601599E-2): 1.64 µM | potency estimated from few doses ([11]; compound concentrations: 100 nM and 1000 nM (sheet 'Samples'), CATDS: 3.2384825488945002E-2): 1.41 µM

Cl.Cl.NCC(NC(=O)c1cc(-c2ccnc3[nH]ccc23)cs1)c1ccccc1.NCC(NC(=O)c1cc(-c2ccnc3[nH]ccc23)cs1)c1ccccc1 (stereo not drawn) [GSK1229959A]
potency estimated from few doses ([1]; compound concentrations: 100 nM and 1000 nM (sheet 'Samples'), CATDS: 7.2504197887005906E-2): 0.0153 µM | potency estimated from few doses ([8]; compound concentrations: 100 nM and 1000 nM (sheet 'Samples'), CATDS: 9.9615433098280207E-2): 0.0088 µM | potency estimated from few doses ([9]; compound concentrations: 100 nM and 1000 nM (sheet 'Samples'), CATDS: 1.9893156316103101E-2): 0.801 µM | potency estimated from few doses ([2]; compound concentrations: 100 nM and 1000 nM (sheet 'Samples'), CATDS: 9.38640843647673E-2): 0.0097 µM | potency estimated from few doses ([3]; compound concentrations: 100 nM and 1000 nM (sheet 'Samples'), CATDS: 0.109953475811368): 0.00753 µM

COc1ccc(-n2cnc3c(N)ncnc32)cc1 [SKF-97236]
potency estimated from few doses ([15]; CATDS: 0.12494680251160301): 1.97 µM
